# Data taken from PubChem BioAssay (NCATS).
# Values without a mark were called inactive. Results filed as inconclusive are left out. Where a call stands in place of a potency, no number is given. The source made the active and inactive calls. Unless noted, the call rests on the fitted dose curve; in most records, active means well fitted curve in the direction sought with a large enough effect; inconclusive means small, poorly fitted or top-dose-only effect, or another doubt; inactive means no such curve, though single readings can be large; an effect the other way counts as inactive or inconclusive.
# Tests used:
# [1] = biological target: Rap guanine nucleotide exchange factor 3 (Homo sapiens) (UniProt O95398); test: Confirmatory qHTS for antagonist of cAMP-regulated guanine nucleotide exchange factor 3 (EPAC1) (AID 1645880); settings: EPAC1 Rap1B-BODIPY-GDP exchange, fluorescence; activity, negative = inhibition: at 115 µM (top of the series); further: nearly all actives have a fitted effect of over 55% in size
# Procedure, shortened: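 Released BODIPY-GDP fluoresces less than Rap1-bound BODIPY-GDP; the signal is followed at 480/540 nm at 5-min intervals over 30 min, after 5 min at room temperature. Reactions contain 100 nM EPAC1, 250 nM RAP1B-BODIPY-GDP and 50 uM GDP; results are normalized to ATA and DMSO.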
# [2] = biological target: Rap guanine nucleotide exchange factor 4 (Homo sapiens) (UniProt Q8WZA2); test: Confirmatory qHTS for agonist of cAMP-regulated guanine nucleotide exchange factor 4 (EPAC2) (AID 1645884);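 further: nucleotide exchange releases bodipy-GDP from Rap1 and this lowers its fluorescence; nearly all actives have a fitted effect of over 65% in size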; further: potency means the concentration at half of the fitted maximal effect
# [3] = biological target: Rap guanine nucleotide exchange factor 4 (Homo sapiens) (UniProt Q8WZA2); test: Confirmatory qHTS for antagonist of cAMP-regulated guanine nucleotide exchange factor 4 (EPAC2) (AID 1645885); further: nearly all actives have a fitted effect of over 25% in size; further: potency means the concentration at half of the fitted maximal effect
# [4] = biological target: Rap guanine nucleotide exchange factor 3 (Homo sapiens) (UniProt O95398); test: Counterscreen qHTS for antagonist of cAMP-regulated guanine nucleotide exchange factor 3 (EPAC1) (AID 1645888)
# Procedure, shortened: (§1)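 Measured: fluorescence of BODIPY-GDP bound to Rap1B, which falls as exchange proceeds. Conditions include 50 uM competing GDP, 5 and 30 min reads, and a later cAMP challenge for antagonist detection.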
# [5] = biological target: Rap guanine nucleotide exchange factor 3 (Homo sapiens) (UniProt O95398); test: Counterscreen qHTS for agonist of cAMP-regulated guanine nucleotide exchange factor 3 (EPAC1) (AID 1645889); further: nearly all actives have a fitted effect of over 40% in size; further: potency means the concentration at half of the fitted maximal effect
# Procedure, shortened: as §1
# [6] = biological target: Tumor susceptibility gene 101 protein (Homo sapiens) (UniProt Q99816); test: qHTS Assay for Iinhibitors of HIV-1 Budding by Blocking the Interaction of PTAP/TSG101: Hit Validation (AID 651600); further: nearly all actives have a fitted effect of over 70% in size; further: potency means the concentration at half of the fitted maximal effect
# Procedure, shortened: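 Displacement of a FITC-labeled PTAP-motif peptide (50 nM) from the Tsg101 binding domain (10 uM) was monitored by fluorescence polarization after a 20 min room-temperature incubation.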
# [7] = Stat Signaling Pathway (AID 446; active means well fitted curve in either direction with a large enough effect, not every such curve was filed as active;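 further: ME-180 cervical cancer cells given 40 pM IL-6 alongside compound; SIE-controlled beta-lactamase reporter measured as 460/530 nm FRET emission ratio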)
# Procedure, shortened: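 Emission at 460 and 530 nm (excitation 405 nm) reports SIE-controlled beta-lactamase in ME-180 cells. Cells received compound with 40 pM IL-6 for 5 hrs at 37 C; data scaled between 300 pM IL-6 and 125 nM JAK-inhibitor controls.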
# [8] = biological target: Glucocorticoid receptor (Homo sapiens) (UniProt P04150); test: GR-GFP Redistribution (AID 450;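 active means compounds whose dose series gives a full or clear partial fitted curve of increased nuclear translocation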; further: potency means the concentration at half of the fitted maximal effect); settings: U2OS GR-GFP nuclear translocation, laser cytometry, 2 h
# Glucocorticoid receptor (Homo sapiens), sequence (P04150 whole entry, looked up): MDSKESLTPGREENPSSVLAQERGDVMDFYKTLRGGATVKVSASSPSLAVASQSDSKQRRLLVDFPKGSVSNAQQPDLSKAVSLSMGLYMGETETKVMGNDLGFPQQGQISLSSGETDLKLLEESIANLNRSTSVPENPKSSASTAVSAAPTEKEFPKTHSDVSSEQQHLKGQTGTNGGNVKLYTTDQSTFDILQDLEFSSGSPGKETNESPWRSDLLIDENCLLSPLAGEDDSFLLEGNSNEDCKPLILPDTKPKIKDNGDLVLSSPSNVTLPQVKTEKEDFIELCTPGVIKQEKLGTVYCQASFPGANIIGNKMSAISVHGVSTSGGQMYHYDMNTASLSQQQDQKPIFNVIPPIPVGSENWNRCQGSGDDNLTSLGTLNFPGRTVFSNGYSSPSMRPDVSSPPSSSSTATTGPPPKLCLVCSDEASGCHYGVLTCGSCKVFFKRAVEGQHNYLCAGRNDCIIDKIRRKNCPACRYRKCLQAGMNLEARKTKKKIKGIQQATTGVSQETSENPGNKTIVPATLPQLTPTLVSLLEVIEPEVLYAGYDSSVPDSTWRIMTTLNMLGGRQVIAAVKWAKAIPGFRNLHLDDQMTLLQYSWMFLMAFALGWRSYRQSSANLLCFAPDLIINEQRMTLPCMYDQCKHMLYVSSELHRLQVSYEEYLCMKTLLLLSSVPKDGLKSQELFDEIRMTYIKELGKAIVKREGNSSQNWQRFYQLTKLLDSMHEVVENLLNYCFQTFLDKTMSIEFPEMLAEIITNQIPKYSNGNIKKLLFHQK
# Tumor susceptibility gene 101 protein (Homo sapiens), sequence (Q99816 whole entry, looked up, the tested form may be a part): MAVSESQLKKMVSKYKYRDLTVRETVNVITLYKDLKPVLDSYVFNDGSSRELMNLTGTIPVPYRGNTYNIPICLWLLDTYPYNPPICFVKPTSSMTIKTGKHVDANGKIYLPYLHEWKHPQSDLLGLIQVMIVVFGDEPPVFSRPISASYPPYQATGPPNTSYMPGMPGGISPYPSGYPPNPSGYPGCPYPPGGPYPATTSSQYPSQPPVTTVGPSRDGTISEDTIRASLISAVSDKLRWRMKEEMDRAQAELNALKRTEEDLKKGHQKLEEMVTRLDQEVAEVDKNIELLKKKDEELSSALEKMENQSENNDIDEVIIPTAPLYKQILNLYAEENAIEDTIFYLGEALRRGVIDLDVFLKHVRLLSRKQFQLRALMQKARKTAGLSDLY
# Rap guanine nucleotide exchange factor 4 (Homo sapiens), sequence (Q8WZA2 whole entry, looked up): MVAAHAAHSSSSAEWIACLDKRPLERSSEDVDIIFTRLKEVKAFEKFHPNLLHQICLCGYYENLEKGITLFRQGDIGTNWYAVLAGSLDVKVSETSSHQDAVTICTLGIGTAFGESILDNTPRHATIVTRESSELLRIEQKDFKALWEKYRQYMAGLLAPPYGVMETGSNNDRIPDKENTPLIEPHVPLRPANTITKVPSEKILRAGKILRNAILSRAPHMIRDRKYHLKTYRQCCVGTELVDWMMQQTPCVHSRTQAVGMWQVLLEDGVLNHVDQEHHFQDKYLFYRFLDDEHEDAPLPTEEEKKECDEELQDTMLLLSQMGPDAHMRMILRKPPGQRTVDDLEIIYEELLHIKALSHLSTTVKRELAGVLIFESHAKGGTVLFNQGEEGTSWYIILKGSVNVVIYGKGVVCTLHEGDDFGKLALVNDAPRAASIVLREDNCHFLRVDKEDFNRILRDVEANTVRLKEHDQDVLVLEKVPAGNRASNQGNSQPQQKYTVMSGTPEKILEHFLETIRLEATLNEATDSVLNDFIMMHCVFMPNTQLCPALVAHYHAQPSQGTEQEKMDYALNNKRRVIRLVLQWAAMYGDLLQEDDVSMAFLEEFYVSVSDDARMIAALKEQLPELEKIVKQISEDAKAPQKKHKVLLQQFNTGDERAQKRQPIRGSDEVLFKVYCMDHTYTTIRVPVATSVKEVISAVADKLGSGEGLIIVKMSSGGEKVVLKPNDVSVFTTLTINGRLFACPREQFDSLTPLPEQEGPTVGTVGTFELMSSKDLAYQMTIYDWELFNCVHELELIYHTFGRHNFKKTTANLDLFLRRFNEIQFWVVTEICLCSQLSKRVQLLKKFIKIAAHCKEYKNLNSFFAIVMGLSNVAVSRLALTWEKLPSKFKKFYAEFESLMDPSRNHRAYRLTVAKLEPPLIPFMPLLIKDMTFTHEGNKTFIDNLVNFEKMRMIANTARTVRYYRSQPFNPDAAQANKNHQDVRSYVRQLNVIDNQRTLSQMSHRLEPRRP
# Rap guanine nucleotide exchange factor 3 (Homo sapiens), sequence (O95398 whole entry, looked up): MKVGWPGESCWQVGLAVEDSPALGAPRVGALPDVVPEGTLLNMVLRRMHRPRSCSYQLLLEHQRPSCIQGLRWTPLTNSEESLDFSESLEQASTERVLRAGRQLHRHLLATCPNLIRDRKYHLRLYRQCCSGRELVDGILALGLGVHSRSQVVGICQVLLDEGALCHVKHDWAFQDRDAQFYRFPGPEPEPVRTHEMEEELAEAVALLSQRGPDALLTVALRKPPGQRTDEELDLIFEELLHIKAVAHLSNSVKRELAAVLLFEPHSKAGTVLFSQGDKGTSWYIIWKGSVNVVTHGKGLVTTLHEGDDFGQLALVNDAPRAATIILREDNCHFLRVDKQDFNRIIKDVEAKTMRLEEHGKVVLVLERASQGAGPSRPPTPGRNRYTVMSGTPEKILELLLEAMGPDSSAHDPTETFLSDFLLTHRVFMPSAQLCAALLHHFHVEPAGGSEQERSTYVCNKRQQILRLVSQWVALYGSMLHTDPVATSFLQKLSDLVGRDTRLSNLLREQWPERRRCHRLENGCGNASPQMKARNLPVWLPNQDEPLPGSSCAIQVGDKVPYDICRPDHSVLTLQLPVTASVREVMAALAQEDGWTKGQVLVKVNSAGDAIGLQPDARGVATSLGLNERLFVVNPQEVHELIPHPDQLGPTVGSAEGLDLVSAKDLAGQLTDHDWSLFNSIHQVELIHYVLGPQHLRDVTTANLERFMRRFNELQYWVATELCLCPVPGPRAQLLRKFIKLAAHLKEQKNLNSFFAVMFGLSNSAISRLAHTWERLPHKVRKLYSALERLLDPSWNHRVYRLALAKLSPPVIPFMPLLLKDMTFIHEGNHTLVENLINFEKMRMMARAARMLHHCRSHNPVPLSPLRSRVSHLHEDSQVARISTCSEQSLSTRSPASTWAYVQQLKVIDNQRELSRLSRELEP
structure (smiles),measurement,setting,value
COc1ccc(CN(C(=O)c2cccs2)c2ccccc2)cc1,Potency,[1],inactive
same,activation,[2],"16.8% [at 17.1 µM, percent relative to cAMP agonist control]"
same,Potency,[3],inactive
same,"activity change, negative = inhibition",[4],-5.93% [at 30.8 µM]
same,activation,[5],12% [at 30.8 µM]
Cc1n[nH]c(C)c1N1C(=O)c2cccc3c(N4CCCCCC4)ccc(c23)C1=O,Potency,[6],20.6 µM (active)
same,Potency,[1],inactive
same,Potency,[2],112 µM (active)
same,Potency,[3],inactive
same,Potency,[4],inactive
same,Potency,[5],12.6 µM (active)
O=c1oc2c3c4c(cc2c(C(F)(F)F)c1CCN1CCOCC1)CCCN4CCC3,outcome,[7],inactive
same,Potency,[8],> 20.6 µM
same,Potency,[1],inactive
same,Potency,[2],100 µM (active)
same,Potency,[3],inactive
same,Potency,[4],inactive
same,Potency,[5],17.8 µM (active)
COc1cccc2c1C(=O)c1c(O)c3c(c(O)c1C2=O)CC(O)(C(=O)CO)CC3OC1CC(N(C)C)C(O)C(C)O1 (configuration not stated),Potency,[6],4.61 µM (active)
same,Potency,[1],inactive
same,activation,[2],"8.33% [at 17.1 µM, percent relative to cAMP agonist control]"
same,Potency,[3],inactive
same,"activity change, negative = inhibition",[4],33.3% [at 30.8 µM]
CC1=Nc2ccccc2/C1=C\c1nc(-c2ccc(F)cc2)oc1O,Potency,[6],29.1 µM (active)
same,Potency,[1],inactive
same,Potency,[2],112 µM (active)
same,Potency,[3],inactive
same,Potency,[4],inactive
same,Potency,[5],25.1 µM (active)
CC(C)CC(=NNC(=O)c1ccncc1)c1cc(Cl)ccc1O,Potency,[1],inactive
same,Potency,[2],100 µM (active)
same,Potency,[4],inactive
COc1ccc2noc3c2c1C(=O)c1ccccc1-3,Potency,[1],inactive
same,Potency,[2],112 µM (active)
same,Potency,[3],inactive
same,Potency,[5],20 µM (active)
Cc1cccc(N2C(=O)c3cccc4c(N)ccc(c34)C2=O)c1,Potency,[6],2.31 µM (active)
same,Potency,[1],inactive
same,Potency,[2],112 µM (active)
same,Potency,[3],84.9 µM (active)
same,Potency,[5],70.8 µM (active)
Cc1nc(Cl)c2c(n1)NC1=C(O2)C(=O)CCC1,Potency,[6],18.3 µM (active)
same,Potency,[1],inactive
same,activation,[2],"10.5% [at 17.1 µM, percent relative to cAMP agonist control]"
same,Potency,[3],inactive
same,"activity change, negative = inhibition",[4],20% [at 30.8 µM]
COCc1c(C(=O)N2CCc3ccccc32)oc2ccccc12,Potency,[1],inactive
same,Potency,[2],112 µM (active)
same,Potency,[4],inactive
CCN(CC)c1ccc2cc(S(=O)(=O)c3ccc(Cl)cc3)c(=O)oc2c1,Potency,[6],18.3 µM (active)
same,Potency,[1],inactive
same,Potency,[2],100 µM (active)
same,Potency,[3],42.6 µM (active)
same,Potency,[4],inactive
CCCn1c(O)c(N=Nc2ccc3ccccc3n2)c2ccccc21,Potency,[6],inactive
same,Potency,[1],inactive
same,Potency,[2],100 µM (active)
same,Potency,[3],21.3 µM (active)
same,Potency,[4],inactive
CNc1ccc2c3c(cccc13)C(=O)N(C)C2=O,Potency,[6],2.06 µM (active)
same,Potency,[1],inactive
same,Potency,[2],112 µM (active)
same,Potency,[3],84.9 µM (active)
O=C1CCNc2ccc(-c3ccccc3)cc21,Potency,[6],8.19 µM (active)
same,Potency,[1],inactive
same,Potency,[2],112 µM (active)
same,Potency,[3],inactive
same,Potency,[4],inactive
same,Potency,[5],56.2 µM (active)
COc1cccc2c1C(=O)c1c(O)c3c(c(O)c1C2=O)CC(O)(C(C)=O)CC3OC1CC(N(C)C)C(O)C(C)O1 (configuration not stated),Potency,[6],9.19 µM (active)
same,Potency,[1],inactive
same,activation,[2],"10.6% [at 17.1 µM, percent relative to cAMP agonist control]"
same,Potency,[3],inactive
Oc1ccc2nnc3c(Br)cnn3c2c1,Potency,[6],16.3 µM (active)
same,Potency,[1],inactive
same,Potency,[2],112 µM (active)
same,Potency,[3],inactive
same,Potency,[4],inactive
COc1ccccc1NC(=O)/C(C#N)=C/c1cc([N+](=O)[O-])ccc1N1CCCC1,Potency,[6],14.6 µM (active)
same,Potency,[1],inactive
same,Potency,[2],112 µM (active)
same,Potency,[3],75.7 µM (active)
same,Potency,[4],inactive
O=c1c(/C=C(\O)c2ccc(F)cc2)nc2ccccc2n1-c1ccccc1,Potency,[6],inactive
same,Potency,[1],inactive
same,Potency,[2],100 µM (active)
same,Potency,[3],inactive
same,Potency,[4],inactive
COCCN1C(=O)/C(=C/c2ccc(N3CCCC3)cc2)SC1=S,Potency,[1],inactive
same,Potency,[2],112 µM (active)
same,Potency,[4],inactive
Cn1nc(-c2ccccc2)c2nc3ccccc3nc21,Potency,[6],16.3 µM (active)
same,Potency,[1],inactive
same,Potency,[2],100 µM (active)
same,Potency,[3],75.7 µM (active)
same,Potency,[4],inactive
same,Potency,[5],inactive
CCOc1cccc2sc(N3CCN(C(=O)C(C)(C)C)CC3)nc12,Potency,[1],inactive
same,Potency,[2],inactive
same,outcome,[3],inactive [at 12.7 µM]
same,Potency,[5],inactive
Nc1ccc2c3c(cccc13)C(=O)N(c1ccccc1)C2=O,Potency,[6],3.66 µM (active)
same,Potency,[1],inactive
same,Potency,[2],100 µM (active)
same,Potency,[3],inactive
COc1ccc(/C=C2\C(=O)NC(=O)c3ccccc32)cc1OC,Potency,[1],inactive
same,Potency,[2],inactive
same,Potency,[4],inactive
Cc1ccccc1C(=O)Nc1ccc(C(=O)OCc2cc(=O)n3c4c(sc3n2)CCCC4)cc1,Potency,[1],inactive
same,Potency,[2],inactive
same,Potency,[3],inactive
same,Potency,[5],inactive
